# According to PMC8384837, “Expanding the binding specificity for RNA recognition by a PUF domain”:
# Legend:
# Assay in all cases: yeast three-hybrid, YBZ-1, SC-Leu-His + 0.5 mM 3-AT, 4 days
# Conditions in all cases: tags: N-Gal4 AD-HA kept; label: inside an RPR1-promoter hybrid RNA with tandem MS2 sites; ssRNA
# [1] = molecular target: PUM1 PUF domain R8-AWK (Homo sapiens, UniProt Q14671 828-1176, N1122A;Y1123W;Q1126K)
# Outline: (§1)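 Each repeat of the Pumilio-1 PUF domain was randomized at its three base-contacting residues, and these libraries were co-expressed from a centromeric plasmid with matching RNA elements in strain YBZ-1. After four days on SC-Leu (input) or SC-Leu-His + 0.5 mM 3-AT (selection), the repeat regions were PCR-amplified and Illumina-sequenced. The interaction score compares variant frequency between input and selection as a log change, computed in log2 with a pseudocount of 1 for absent variants.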
# [2] = molecular target: PUM1 PUF domain R5-SVG (Homo sapiens, UniProt Q14671 828-1176, C1007S;R1008V;Q1011G)
# Outline: as §1
# [3] = molecular target: PUM1 PUF domain R7-RGY (Homo sapiens, UniProt Q14671 828-1176, S1079R;N1080G;E1083Y)
# Outline: as §1
sequence,measurement,setting,value
GGCUAGAACUAGUGGAUCCCCCGGCGCCCGGCGGCUCGAGCCCGGGUAAGCGUAAAUAGUCUGCAUGCCGCCGGGCGCCAUGCCUGCAGGUCGACUCUAGAAAACAUG,binding signal,[1],4.69 log2 enrichment (interaction score)
GGCUAGAACUAGUGGAUCCCCCGGCGCCCGGCGGCUCGAGCCCGGGUAAGUGUGAAUAGUCUGCAUGCCGCCGGGCGCCAUGCCUGCAGGUCGACUCUAGAAAACAUG,binding signal,[2],2.82 log2 enrichment (interaction score)
GGCUAGAACUAGUGGAUCCCCCGGCGCCCGGCGGCUCGAGCCCGGGUAAGUUUAAAUAGUCUGCAUGCCGCCGGGCGCCAUGCCUGCAGGUCGACUCUAGAAAACAUG,binding signal,[3],2.43 log2 enrichment (interaction score)
